# Results: the supplement of paper PMC10849652
# Of roughly 7,900 targets only a part is listed; those with a hit were picked by preference. About 0.6% of all pairs of compound and target were hits. Unmarked numbers belong to inactive results.
# What was measured:
# Experiment in all cases: log2 fold change, soluble protein after heating vs DMSO (PISA); higher = thermal stabilisation; K562 cells, 10 uM, 30 min; active = over 0.2 and 3.5 SD of the protein, either way, in both replicates (recomputed)
# [1] = compound: Cc1ccc(NC(=O)c2ccc(CN3CC[C@H](N(C)C)C3)c(C(F)(F)F)c2)cc1Nc1nccc(-c2cncnc2)n1 [bafetinib]
# Method in brief: (§1)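 K562 cells at 2×10^6 cells/mL were treated for 30 min with 10 μM compound, and aliquots were heated for 3 min over 48°C-58°C before pooling. Extraction used PBS with 0.5% NP-40 at 4°C, and soluble protein was the supernatant after 21,000xg for 90 min, measured by TMTpro 16plex LC-MS/MS with channel sums equalised. Thermal stability values, relative to control samples and from duplicates, are log2 fold changes.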
# [2] = compound: Cc1cccc(CC(=O)N2CCc3c2ccc(-c2cn(C)c4ncnc(N)c24)c3F)n1
# Method in brief: as §1
# [3] = compound: Cc1cn(-c2cc(NC(=O)c3ccc(C)c(Nc4nccc(-c5cccnc5)n4)c3)cc(C(F)(F)F)c2)cn1 [nilotinib]
# Method in brief: as §1
# [4] = compound: Cc1nc(Nc2n[nH]c3c2CN(C(=O)N[C@H](CN(C)C)c2ccccc2)C3(C)C)c2sccc2n1
# Method in brief: as §1
# [5] = compound: Cc1nc(Nc2ncc(C(=O)Nc3c(C)cccc3Cl)s2)cc(N2CCN(CCO)CC2)n1 [dasatinib]
# Method in brief: as §1
# [6] = compound: Cc1ncc(-c2ccnc(Nc3ccc(S(C)(=O)=O)cc3)n2)n1C(C)C
# Method in brief: as §1
# [7] = compound: Cn1cc(-c2ccc3c(c2)CCN3C(=O)Cc2cccc(C(F)(F)F)c2)c2c(N)ncnc21
# Method in brief: as §1
# [8] = compound: Cn1cc(-c2ccc3nnc(C(F)(F)c4ccc5ncccc5c4)n3n2)cn1
# Method in brief: as §1
# [9] = compound: Cn1cncc1[C@@](N)(c1ccc(Cl)cc1)c1ccc2c(c1)c(-c1cccc(Cl)c1)cc(=O)n2C [tipifarnib]
# Method in brief: as §1
# [10] = compound: FC(F)(F)c1ccc(/C=C/c2nc(COc3ccc(CCCCn4ccnn4)cc3)co2)cc1 [mubritinib]
# Method in brief: as §1
# UniProt Q8N8J7, sequence (Q8N8J7 whole entry, looked up): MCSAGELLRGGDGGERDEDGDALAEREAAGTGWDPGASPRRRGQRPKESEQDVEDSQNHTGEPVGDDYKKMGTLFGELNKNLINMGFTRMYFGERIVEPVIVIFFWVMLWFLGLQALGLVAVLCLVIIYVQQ
# UniProt Q8N6R0, sequence (Q8N6R0 whole entry, looked up): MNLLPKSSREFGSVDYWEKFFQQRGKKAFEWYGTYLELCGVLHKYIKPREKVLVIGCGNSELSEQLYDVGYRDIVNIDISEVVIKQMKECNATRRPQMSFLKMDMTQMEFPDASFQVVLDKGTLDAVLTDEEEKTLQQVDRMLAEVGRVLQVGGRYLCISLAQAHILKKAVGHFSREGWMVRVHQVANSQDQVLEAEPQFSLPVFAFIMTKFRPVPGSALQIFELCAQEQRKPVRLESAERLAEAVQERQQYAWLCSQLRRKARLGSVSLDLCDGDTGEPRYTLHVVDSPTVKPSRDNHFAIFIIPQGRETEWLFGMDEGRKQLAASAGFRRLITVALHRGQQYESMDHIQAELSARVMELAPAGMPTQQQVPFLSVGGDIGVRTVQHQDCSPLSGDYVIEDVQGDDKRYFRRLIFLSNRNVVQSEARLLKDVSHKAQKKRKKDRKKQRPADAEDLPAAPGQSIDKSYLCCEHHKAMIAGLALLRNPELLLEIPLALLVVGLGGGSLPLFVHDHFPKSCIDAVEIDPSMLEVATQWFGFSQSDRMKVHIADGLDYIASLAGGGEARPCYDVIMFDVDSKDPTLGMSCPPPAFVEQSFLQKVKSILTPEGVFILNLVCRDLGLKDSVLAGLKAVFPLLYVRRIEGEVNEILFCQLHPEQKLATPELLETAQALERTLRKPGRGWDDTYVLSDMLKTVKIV
# UniProt P98173, sequence (P98173 whole entry, looked up): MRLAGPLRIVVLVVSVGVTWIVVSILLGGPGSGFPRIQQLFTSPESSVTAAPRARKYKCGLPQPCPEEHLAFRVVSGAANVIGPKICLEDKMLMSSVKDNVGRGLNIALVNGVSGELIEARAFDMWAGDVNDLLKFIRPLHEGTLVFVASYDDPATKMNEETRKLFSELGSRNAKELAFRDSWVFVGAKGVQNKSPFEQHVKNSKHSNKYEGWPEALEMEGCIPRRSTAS
# UniProt Q8N3D4, sequence (Q8N3D4 whole entry, looked up): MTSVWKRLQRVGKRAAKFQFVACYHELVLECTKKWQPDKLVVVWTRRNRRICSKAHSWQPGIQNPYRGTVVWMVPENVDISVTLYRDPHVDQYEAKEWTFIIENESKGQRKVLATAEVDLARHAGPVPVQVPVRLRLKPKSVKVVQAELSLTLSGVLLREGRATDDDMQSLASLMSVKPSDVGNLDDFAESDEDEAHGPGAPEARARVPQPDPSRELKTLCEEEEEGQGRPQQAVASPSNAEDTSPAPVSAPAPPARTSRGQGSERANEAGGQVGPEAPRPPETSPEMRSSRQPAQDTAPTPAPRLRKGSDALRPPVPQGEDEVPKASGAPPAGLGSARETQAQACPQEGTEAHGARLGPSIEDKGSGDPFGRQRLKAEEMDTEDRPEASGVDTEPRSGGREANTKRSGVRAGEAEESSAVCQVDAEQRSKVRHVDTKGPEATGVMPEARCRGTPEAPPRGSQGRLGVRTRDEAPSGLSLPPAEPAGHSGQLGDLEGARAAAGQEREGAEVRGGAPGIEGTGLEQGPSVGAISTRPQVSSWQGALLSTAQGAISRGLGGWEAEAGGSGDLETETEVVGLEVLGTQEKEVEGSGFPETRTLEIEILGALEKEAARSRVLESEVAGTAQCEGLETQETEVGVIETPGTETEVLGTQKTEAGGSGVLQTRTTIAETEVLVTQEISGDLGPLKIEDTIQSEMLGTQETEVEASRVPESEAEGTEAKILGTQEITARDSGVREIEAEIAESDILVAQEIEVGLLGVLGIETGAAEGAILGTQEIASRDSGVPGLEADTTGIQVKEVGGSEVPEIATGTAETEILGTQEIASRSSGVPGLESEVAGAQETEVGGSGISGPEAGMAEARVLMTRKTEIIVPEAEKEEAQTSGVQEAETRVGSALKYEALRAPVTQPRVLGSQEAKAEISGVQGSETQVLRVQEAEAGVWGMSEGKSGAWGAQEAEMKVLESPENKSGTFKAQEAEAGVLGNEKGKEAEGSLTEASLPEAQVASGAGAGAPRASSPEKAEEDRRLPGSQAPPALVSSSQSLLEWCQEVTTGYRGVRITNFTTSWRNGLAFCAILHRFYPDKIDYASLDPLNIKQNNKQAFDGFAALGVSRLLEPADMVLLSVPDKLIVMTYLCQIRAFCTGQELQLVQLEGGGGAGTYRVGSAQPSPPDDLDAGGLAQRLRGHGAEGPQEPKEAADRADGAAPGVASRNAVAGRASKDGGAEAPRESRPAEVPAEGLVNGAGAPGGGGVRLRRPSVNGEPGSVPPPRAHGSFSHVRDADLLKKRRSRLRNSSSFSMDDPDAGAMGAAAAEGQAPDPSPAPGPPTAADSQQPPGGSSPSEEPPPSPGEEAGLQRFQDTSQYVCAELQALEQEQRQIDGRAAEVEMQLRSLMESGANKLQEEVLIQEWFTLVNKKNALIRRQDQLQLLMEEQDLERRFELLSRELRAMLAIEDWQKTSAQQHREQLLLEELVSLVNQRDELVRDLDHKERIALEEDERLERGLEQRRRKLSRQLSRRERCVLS
# UniProt Q9UBM7, sequence (Q9UBM7 whole entry, looked up): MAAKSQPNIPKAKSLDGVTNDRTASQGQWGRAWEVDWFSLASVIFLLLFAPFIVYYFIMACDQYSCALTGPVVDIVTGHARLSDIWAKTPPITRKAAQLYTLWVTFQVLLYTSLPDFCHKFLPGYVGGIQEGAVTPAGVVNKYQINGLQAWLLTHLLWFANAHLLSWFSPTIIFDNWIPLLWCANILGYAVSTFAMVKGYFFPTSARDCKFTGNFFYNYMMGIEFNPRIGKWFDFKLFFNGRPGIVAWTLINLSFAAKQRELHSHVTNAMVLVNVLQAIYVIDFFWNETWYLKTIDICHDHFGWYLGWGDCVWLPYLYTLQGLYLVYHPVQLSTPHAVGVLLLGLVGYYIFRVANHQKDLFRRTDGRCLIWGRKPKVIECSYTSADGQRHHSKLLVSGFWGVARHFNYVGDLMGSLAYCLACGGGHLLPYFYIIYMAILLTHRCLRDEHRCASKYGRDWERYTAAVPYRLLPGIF
# UniProt Q7L014, sequence (Q7L014 whole entry, looked up): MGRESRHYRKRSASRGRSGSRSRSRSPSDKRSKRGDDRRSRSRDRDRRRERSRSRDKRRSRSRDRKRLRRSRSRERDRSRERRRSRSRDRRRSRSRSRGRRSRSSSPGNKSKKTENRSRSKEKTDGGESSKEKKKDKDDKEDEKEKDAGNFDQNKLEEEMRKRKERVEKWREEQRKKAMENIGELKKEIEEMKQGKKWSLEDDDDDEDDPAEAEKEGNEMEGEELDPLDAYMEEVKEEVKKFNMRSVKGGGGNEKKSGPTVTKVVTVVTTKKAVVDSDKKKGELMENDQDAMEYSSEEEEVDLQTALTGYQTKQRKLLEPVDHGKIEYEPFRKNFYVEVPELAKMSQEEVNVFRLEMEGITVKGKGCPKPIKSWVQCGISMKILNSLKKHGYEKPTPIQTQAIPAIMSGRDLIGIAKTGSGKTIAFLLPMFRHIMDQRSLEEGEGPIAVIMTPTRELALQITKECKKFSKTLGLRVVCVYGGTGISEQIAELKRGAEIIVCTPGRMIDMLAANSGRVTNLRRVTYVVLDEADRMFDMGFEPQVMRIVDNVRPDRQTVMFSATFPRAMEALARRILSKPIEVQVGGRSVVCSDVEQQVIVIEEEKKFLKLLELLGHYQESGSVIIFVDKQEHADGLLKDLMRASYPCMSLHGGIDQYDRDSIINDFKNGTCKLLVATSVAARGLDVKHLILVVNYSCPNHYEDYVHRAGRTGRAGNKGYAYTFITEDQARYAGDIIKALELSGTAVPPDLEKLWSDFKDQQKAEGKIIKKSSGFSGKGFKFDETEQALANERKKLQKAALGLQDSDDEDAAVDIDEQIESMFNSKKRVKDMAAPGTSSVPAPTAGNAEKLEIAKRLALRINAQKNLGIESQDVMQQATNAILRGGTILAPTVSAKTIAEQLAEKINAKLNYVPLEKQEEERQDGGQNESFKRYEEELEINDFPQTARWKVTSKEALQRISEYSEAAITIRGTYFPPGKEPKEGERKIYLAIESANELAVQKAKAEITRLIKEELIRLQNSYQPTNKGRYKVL
# UniProt Q96DF8, sequence (Q96DF8 whole entry, looked up): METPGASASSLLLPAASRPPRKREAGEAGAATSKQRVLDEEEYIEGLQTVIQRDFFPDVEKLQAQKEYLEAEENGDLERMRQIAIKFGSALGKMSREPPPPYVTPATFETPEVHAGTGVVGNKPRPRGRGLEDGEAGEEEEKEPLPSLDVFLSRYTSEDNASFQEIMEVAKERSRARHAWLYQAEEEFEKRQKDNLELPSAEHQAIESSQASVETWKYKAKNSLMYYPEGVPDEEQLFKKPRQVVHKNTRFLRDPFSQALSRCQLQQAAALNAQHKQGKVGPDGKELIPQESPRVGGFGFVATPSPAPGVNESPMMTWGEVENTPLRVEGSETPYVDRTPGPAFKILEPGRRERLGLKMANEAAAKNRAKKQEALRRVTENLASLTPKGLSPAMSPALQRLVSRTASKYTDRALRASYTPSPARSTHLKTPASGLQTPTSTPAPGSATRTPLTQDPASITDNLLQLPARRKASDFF
# UniProt Q9C073, sequence (Q9C073 whole entry, looked up): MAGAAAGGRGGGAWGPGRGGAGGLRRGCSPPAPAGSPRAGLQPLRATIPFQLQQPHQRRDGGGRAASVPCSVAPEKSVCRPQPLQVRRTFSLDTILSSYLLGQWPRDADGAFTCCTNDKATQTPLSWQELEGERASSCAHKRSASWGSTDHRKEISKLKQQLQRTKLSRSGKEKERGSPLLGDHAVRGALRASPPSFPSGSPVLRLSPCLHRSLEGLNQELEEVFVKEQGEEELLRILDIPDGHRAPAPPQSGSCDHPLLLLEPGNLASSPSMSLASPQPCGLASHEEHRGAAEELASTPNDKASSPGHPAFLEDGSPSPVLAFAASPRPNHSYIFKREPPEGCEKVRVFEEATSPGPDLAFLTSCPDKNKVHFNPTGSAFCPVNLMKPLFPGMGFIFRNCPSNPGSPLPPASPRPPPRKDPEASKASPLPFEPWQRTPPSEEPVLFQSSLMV
Target,log2 fold change [1],log2 fold change [2],log2 fold change [3],log2 fold change [4],log2 fold change [5],log2 fold change [6],log2 fold change [7],log2 fold change [8],log2 fold change [9],log2 fold change [10]
EHBP1L1 (UniProt Q8N3D4),0.194,-0.006,-0.081,-0.218,-0.123,0.256,0.005,0.006,-0.039,0.007
DPP8 (UniProt Q6V1X1),-0.054,-0.035,0.027,-0.019,0.014,-0.001,0.048,0.054,0.065,0.036
CYB561A3 isoform 2 (UniProt Q8NBI2),0.03,-0.223,0.012,0.065,0.034,-0.029,0.004,-0.044,-0.087,-0.015
FAM117A (UniProt Q9C073),-0.021,0.004,-0.047,-0.083,-0.046,-0.018,0.016,0.032,0.039,0.024
DCUN1D1 (UniProt Q96GG9),-0.083,0.026,-0.025,-0.018,-0.047,0,0.008,0.03,-0.059,0.015
DIAPH1 (UniProt O60610),0.088,0.057,-0.011,-0.197,-0.055,0.077,-0.083,-0.035,-0.077,0.039
DTYMK (UniProt P23919),0.044,0.007,0.042,0.041,-0.151,-0.029,0.045,0.002,-0.019,0.078
DNAJB1 (UniProt P25685),-0.026,0.013,-0.042,-0.058,-0.064,0.026,0.035,0.02,-0.026,0.01
EPHX2 (UniProt P34913),0.131,-0.097,0.152,-0.029,-0.041,0.073,0.051,0.016,0.065,0.11
E2F4 (UniProt Q16254),-0.053,-0.026,-0.016,-0.141,-0.095,0.012,-0.007,-0.006,-0.009,0.01
FAM241A (UniProt Q8N8J7),-0.143,-0.056,-0.027,0.029,0.02,-0.095,0.046,0.049,0.008,0.028
ESS2 (UniProt Q96DF8),-0.186,-0.07,0.013,-0.048,0.011,0.019,-0.061,-0.081,0.038,0.008
DDB1 (UniProt Q16531),-0.019,-0.025,-0.004,0.027,0.046,-0.016,0.011,-0.001,-0.014,0.023
DHCR7 (UniProt Q9UBM7),0.428 (active),-0.005,-0.282,-0.005,-0.109,0.05,0.257,-0.016,-0.167,0.166
DNAH5 (UniProt Q8TE73),-0.065,-0.084,-0.006,0.015,0.085,-0.015,0,-0.06,0.267,0.032
CYP51A1 (UniProt Q16850),0.02,-0.019,0.156,-0.03,0.092,-0.016,-0.016,-0.143,1.27 (active),0.047
ELOC (UniProt Q15369),0.003,0.014,-0.028,0.013,0.032,-0.003,0.116,0.049,-0.027,0.005
FAAP100 (UniProt Q0VG06),0.201,0.043,-0.032,-0.005,0.035,-0.039,-0.005,0.101,0.1,0
ETNK1 (UniProt Q9HBU6),-0.042,0.037,-0.043,0.08,-0.07,0.06,0.026,0.008,-0.183,0.036
DNAJB12 (UniProt Q9NXW2),-0.057,0.007,-0.158,0.041,-0.068,0.015,-0.04,-0.039,0.016,0.01
DDX39A (UniProt O00148),0.001,0.014,-0.017,-0.278 (active),-0.134,-0.218,-0.018,-0.007,0.079,-0.182
EEF1AKNMT (UniProt Q8N6R0),0.067,-0.008,-0.02,-0.062,-0.118,0.084,-0.031,0.003,-0.154,0.089
FAM3A (UniProt P98173),-0.027,0.023,0.007,-0.044,0.036,-0.001,0.031,-0.03,0.042,0
FAM50A (UniProt Q14320),-0.035,-0.045,-0.016,-0.096,-0.134,0.029,-0.021,0.044,-0.031,0.083
DMXL1 (UniProt Q9Y485),-0.14,-0.034,-0.002,0.018,-0.099,-0.012,0.021,0.021,-0.035,-0.053
"EED, A0A5F9ZI63",0.019,-0.024,-0.027,0.043,0.015,-0.025,-0.076,-0.029,-0.014,-0.066
EFCAB14 (UniProt O75071),-0.008,-0.056,0.084,0.011,0.075,0.003,-0.123,-0.048,-0.062,0.081
EDC4 (UniProt Q6P2E9),0.006,0,0.013,-0.077,-0.018,-0.119,-0.046,-0.031,-0.038,-0.019
DDX46 (UniProt Q7L014),0.196,0.094,0.271,-1.44 (active),-0.084,0.1,0.104,0.102,-0.113,0.604 (active)
